An excerpt weighted towards active compounds, which were near 7% of everything screened.
BAZ2B block = qHTS Assay for Inhibitors of BAZ2B; Bromodomain adjacent to zinc finger domain protein 2B (Homo sapiens), Q9UIF8; AlphaScreen BAZ2B-H3K14Ac peptide displacement; Potency, µM (titrated, usually from 114 µM), inactives show at the top dose activity change, negative = inhibition, usual class: inhibitors; 360,000 tested, 4.4% active; note: potency is the fitted concentration of half-maximal effect; % is set by controls: 0 for no effect and ±100 for the full control effect; nearly all actives have a fitted effect of over 60% in size
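Complex of BAZ2B and biotin-H3K14Ac (50 nM apiece) forms over 30 min at RT, then faces library compounds up to 110 uM for another 30 min; AlphaScreen beads added, 20 min dark incubation, luminescence read.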
KAT2A inh = qHTS Assay for Inhibitors of GCN5L2. Histone acetyltransferase KAT2A (Homo sapiens), Q92830. GCN5L2 HAT assay, ThioGlo1 CoA-SH fluorescence. Potency, µM (highest dose often 58.9 µM), inactives show top-dose activity change, negative = inhibition, actives largely listed as inhibitors. 390,000 tested, 0.21% active; note: potency is the fitted concentration of half-maximal effect; % is set by controls: 0 for no effect and ±100 for the full control effect
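Fluorescence readout, Ex340nm/Em540nm: ThioGlo1 (50uM final) reacts with free CoA thiol released as 20nM GCN5L2 acetylates H3(1-25) peptide (75uM) using acetyl-CoA (70uM). Compound and enzyme sat 15 min beforehand; 20 min room-temperature reaction.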
PI5P4K alpha inh = qHTS for Inhibitors of phosphatidylinositol 5-phosphate 4-kinase (PI5P4K); Phosphatidylinositol 5-phosphate 4-kinase type-2 alpha (Homo sapiens), P48426; PI5P4Kalpha enzyme, ADP-Glo luminescence, 60 min; hits give low values; max response, %; 330,000 tested, 1.2% active; AID 652105, 2013; active = max response of -50% or lower; inconclusive = between -30% and -50%; inactive = -30% or higher; note: value at the top dose of about 77 µM; % is set by controls: 0 for no effect and ±100 for the full control effect
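Enzyme plus substrate dispensed, test compounds pinned in, then ATP (5 microM final) added. After 60 min at RT, ADP-Glo reagent 1 for 45 min and reagent 2 for 30 min preceded luminescence imaging.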
JMJD2A Tudor = qHTS Assay for Inhibitors of JMJD2A-Tudor Domain; Lysine-specific demethylase 4A (Homo sapiens), O75164; AlphaScreen JMJD2A-Tudor / H3K4me3 peptide binding; Potency, µM (series often up to 114 µM), for the others: at the highest dose activity change, negative = inhibition, actives largely listed as inhibitors; 390,000 tested, 4.4% active; note: potency is the fitted concentration of half-maximal effect; % is set by controls: 0 for no effect and ±100 for the full control effect; nearly all actives have a fitted effect of over 50% in size
PLK1 PBD inh = qHTS for Inhibitors of PLK1-PDB (polo-like kinase 1 - polo-box domain): Primary Screen; Plk1 PBD binding of FITC phosphopeptide, fluorescence polarization; Potency, µM, without a hit: max response, negative = inhibition, actives largely listed as inhibitors; 360,000 tested, 2.8% active; note: potency is the fitted concentration of half-maximal effect; series mostly up to about 57 µM; % is set by controls: 0 for no effect and ±100 for the full control effect; nearly all actives have a fitted effect of over 65% in size
Target sequence (P53350 whole entry, looked up, the tested form may be a part): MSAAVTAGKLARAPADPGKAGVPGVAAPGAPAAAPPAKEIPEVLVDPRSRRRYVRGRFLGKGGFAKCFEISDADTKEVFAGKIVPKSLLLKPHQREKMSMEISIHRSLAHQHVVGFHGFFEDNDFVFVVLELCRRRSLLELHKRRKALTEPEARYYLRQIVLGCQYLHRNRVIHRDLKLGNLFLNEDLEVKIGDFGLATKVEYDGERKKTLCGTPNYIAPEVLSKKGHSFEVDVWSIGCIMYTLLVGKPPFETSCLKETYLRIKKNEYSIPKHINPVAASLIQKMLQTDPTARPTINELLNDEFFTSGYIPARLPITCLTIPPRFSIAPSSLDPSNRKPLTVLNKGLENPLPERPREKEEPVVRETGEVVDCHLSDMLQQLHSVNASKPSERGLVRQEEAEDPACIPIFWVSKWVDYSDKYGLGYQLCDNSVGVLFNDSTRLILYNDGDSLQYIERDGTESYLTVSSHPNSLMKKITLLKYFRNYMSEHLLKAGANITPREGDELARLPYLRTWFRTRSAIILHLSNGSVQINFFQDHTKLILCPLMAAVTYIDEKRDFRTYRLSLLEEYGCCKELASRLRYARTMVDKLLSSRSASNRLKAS
HP1b binding inh = HTS for Inhibitors of HP1-beta Chromodomain Interactions with Methylated Histone Tails; Potency, µM (titrated, usually from 114 µM), without a hit: top-dose activity change, negative = inhibition, most hits filed as inhibitors; Chromobox protein homolog 1 (Homo sapiens), P83916; 390,000 tested, 0.56% active; AID 540317, 2011; AlphaScreen HP1-beta / biotin-H3K9me3 peptide binding; note: potency is the fitted concentration of half-maximal effect; nearly all actives have a fitted effect of over 70% in size
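Compound inhibition of the preformed complex between 50 nM HP1-beta and 50 nM biotinylated H3K9me3 peptide was read by AlphaScreen. Buffer was PBS pH 7.4 with 0.01% Tween-20. Incubations ran 30 min at room temperature, with 10 ug/mL donor/acceptor beads.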
Starred values were filed as active, the others as inactive; u = inconclusive; x = no result shown; [ ] = remark or other dose. Unless noted, calls come from the whole dose curve; as a rule, active = well fitted curve in the direction sought with a large enough effect; inconclusive = small, poorly fitted or top-dose-only effect, or another doubt; inactive = no such curve, though single readings can be large; an effect the other way counts as inactive or inconclusive.

SMILES	BAZ2B block	KAT2A inh	PI5P4K alpha inh	JMJD2A Tudor	PLK1 PBD inh	HP1b binding inh
CCOc1ccccc1NC(=O)C(=O)N/N=C/c1cc(Br)ccc1O	8.9µM*	u	1	u	-2%	23%
CCn1cc(CN2CCc3c([nH]c4ccccc34)C2c2ccc(F)c(OC)c2)c(C)n1 (stereo unspecified)	22µM*	0%	-1	u	71%	u
COc1cccc(Oc2cn[nH]c2-c2ccc(OCC(=O)NN)cc2O)c1	-22%	-18%	-11	u	38µM*	17%
O=S(=O)(Nc1ccc(Cl)cc1NS(=O)(=O)c1ccccc1)c1ccccc1	x	x	3	-26%	u	0%[57 µM]
O=C(/C=C/c1ccc[nH]1)c1ccccc1	u	-5%	-22	18µM*	30µM*	-23%
O=C1NC(=Nc2ccccc2Cl)S/C1=C\c1cccc([N+](=O)[O-])c1O	11µM*	-4%	-85*	40µM*	27µM*	u
COc1cc(/C=C2/C(=N)N3N=C(C(C)C)SC3=NC2=O)ccc1OS(=O)(=O)c1ccccc1	-14%	-18%	u	-34%	38µM*	-17%
O=S1(=O)CCN(Cc2cccc(C(F)(F)F)c2)CC1	6%	0%	15	-19%	-5%	19%
COC/C=C/C1=CC2=CC(=O)C(C)(OC(=O)c3cnc4ccccc4n3)C(=O)C2=CN1c1ccc(CO)cc1 (stereo unspecified)	10µM*	u	x	x	x	x
O=C(NCc1ccc(Cl)cc1)c1ncn[nH]1	79µM*	-6%	-2	-8%	2%	30%
CC(c1ccccc1)N1C(=O)/C(=C/c2ccncc2)SC1=S (stereo unspecified)	16µM*	-4%	2	16µM*	-27%	u
COc1cc(NS(=O)(=O)c2ccc(NC(=S)NC(=O)c3sc4cc(F)ccc4c3Cl)cc2)nc(OC)n1	-29%	5%	u	u	27µM*	u
CCCCC(OC(=O)CNC(=O)c1ccccc1)C(=O)Nc1cc(C(F)(F)F)ccc1Cl (stereo unspecified)	x	x	x	-12%	x	x
CC1CCC(NC(=S)NCCN(C)C)CC1 (stereo unspecified)	50µM*	2%	-7	7.9µM*	-3%	3%
CN(C(=O)C1CC1)C1CCS(=O)(=O)C1 (stereo unspecified)	-5%	-3%	-2	-6%	-22%	24%
O=S1(=O)C=CC(Nc2ccccc2)C1 (stereo unspecified)	0%[57.1 µM]	-4%	-24	-73%[57.1 µM]	27µM*	u
CCOc1ccc(N=Cc2ccc(N(C)C)cc2)c(O)c1	x	x	-54*	x	u	x
COc1ccccc1NC(=O)C(=O)NNS(=O)(=O)c1ccc2ccccc2c1	u	-10%	-3	-7%	-19%	37%
CC(=O)N1CCc2cc(Br)cc(S(=O)(=O)NCc3ccccn3)c21	-31%	1%	0	79µM*	u	-8%
Cc1cc(N2CCOCC2)nc2cc(O)ccc12	0%	-14%	1	-7%	3%	56%
COc1ccc(CN2CCN(Cc3ccc4ccccc4c3)CC2)cc1OC	16µM*	-5%	-12	2.8µM*	0%	25µM*
CCOC(=O)C1=CCN(S(=O)(=O)c2ccccc2C(=O)OC)C1c1ccc(Cl)cc1 (stereo unspecified)	x	x	-5	x	-12%	x
CC(=NNc1nc2ccccc2o1)c1ncccn1	x	x	-1	10µM*	-1%	-1%
CCn1c2ccccc2c2cc(NC(=O)C(C)OC(=O)c3ccc(NC(=O)CC#N)cc3)ccc21 (stereo unspecified)	10%	-3%	0	-3%	3%	49%
O=C(COC(=O)c1ccccn1)Nc1cc(Cl)ccc1Cl	u	x	-2	-16%	-8%	16%
SMILES	BAZ2B block	KAT2A inh	PI5P4K alpha inh	JMJD2A Tudor	PLK1 PBD inh	HP1b binding inh
NC1=NC(=O)C(c2ccccc2)C(=O)N1 (stereo unspecified)	x	x	4	-7%	-9%	-2%
COc1ccc(N2CCN(c3oc(/C=C/c4ccccc4OC)nc3C#N)CC2)cc1	3.2µM*	-7%	x	u	x	u
COc1ccc(S(=O)(=O)NCc2ccccn2)cc1NC(=O)c1ccccc1C	u	5%	6	1µM*	-11%	11%
O=[N+]([O-])c1cncn1CCN1CCOCC1	x	x	-3	-1%	5%	49%
CC(=NO)c1ccc2c(c1)Cc1cc([N+](=O)[O-])ccc1-2	x	x	-70*	u	4%	-27%
COc1cc(/C=C/C(=O)Nc2cc(S(=O)(=O)N3CCOCC3)ccc2N2CCCC2)cc(OC)c1OC	-29%	2%	-17	-31%	6.7µM*	u
CCOc1ccc(OCC)c(NC(=O)CN2CCN(c3cccc(C)c3)C(C)C2)c1 (stereo unspecified)	50µM*	-7%	0	1.1µM*	0%	25µM*
CC(C)c1ccccc1N=C1SCCCN1C(=O)c1cccc(N2C(=O)CCC2=O)c1	33%	-6%	5	-13%	-3%	11%
CCCCCCCCCCCCCCCC(=O)N[C@@H](COP(=O)(O)O)C(=O)O	x	1.6µM*	x	x	x	x
Cc1ccc(C(=O)NCC(c2cccs2)S(=O)(=O)c2cccs2)cc1 (stereo unspecified)	3%	-5%	x	-7%	x	32%
Cc1cc(OCCN2CCCCCC2)ccc1[N+](=O)[O-]	56µM*	-15%	-1	u	-11%	u
CC1(C(=O)NCc2cccs2)Cc2c(-c3cccc(C(F)(F)F)c3)ccnc2O1 (stereo unspecified)	x	x	2	x	6%	x
O=C(c1ccccc1)N1CCCC(C(=O)N2CCN(c3ccccc3)CC2)C1 (stereo unspecified)	-3%	0%	-13	50µM*	27µM*	-3%
COc1ccc(Nc2nc(-c3cccs3)cs2)c(OC)c1	32µM*	-4%	9	2.5µM*	-12%	50µM*
Cc1c(N(C(=O)c2ccccn2)C2(C(=O)NC3CCCCC3)CCCCC2)c(=O)n(-c2ccccc2)n1C	-15%	-8%	2	2%	-8%	34%
O=C(C1=C(O)C(=O)N(c2nc3ccc(Cl)cc3s2)C1c1ccco1)c1ccco1 (stereo unspecified)	45µM*	u	-74*	13µM*	21µM*	28µM*
Cc1cccc(OCc2nc3ccccc3c(=O)n2N)c1	4%	-4%	-17	-11%[11.4 µM]	24µM*	-14%
CCNC(=O)C1(C)CCN(C(=O)c2ccc(F)c(Cl)c2)C1 (stereo unspecified)	x	x	1	x	5%	x
